Like-named read-outs stand apart in the source and are kept apart here. The campaign covered roughly 13,000 compounds. About 3,200 (25%) showed an effect of 50% or more. The list shows a part of the results.
Tested on: P. falciparum stage V gametocytes
Set-up: BacTiter-Glo ATP luminescence viability of purified stage V gametocytes in 384-well plates, per cent inhibition versus DMSO
Details: 48 h, 5 µM, inhibitor

Row | Structure (SMILES) | % Inhibition [%] | % Inhibition (% Inhibition) [%]
1 | Cc1ccc2cc(C3NC(=O)c4ccccc4N3)c(Cl)nc2c1 (centres unmarked) [TCMDC-124480] | -10.78 | –
2 | COc1ccc(OCC(=O)Nc2nc(-c3ccc(OC)cc3)c(C)s2)cc1 [TCMDC-124330] | 22.09 | –
3 | O=C(c1ccc(-c2cccc(-c3nc4cc(F)ccc4[nH]3)c2)cc1)N1CCCCC1CN1CCC(O)C1 (centres unmarked) [TCMDC-132344] | 80.27 | –
4 | CN1CCN(c2ccc(Nc3c(C(N)=O)cnc4cc(-c5ccoc5)ccc34)cc2)CC1.Cl [TCMDC-135440] | -93.68 | –
5 | COc1cc(C)nc2ccc(NC(=O)c3cc([N+](=O)[O-])cc([N+](=O)[O-])c3)cc12 [TCMDC-139382] | 32.9 | –
6 | COc1cc(NC(=O)c2ccc3oc4ccccc4c3c2)ccc1OCCN1CCCCC1 [TCMDC-140701] | -7.89 | –
7 | CCCCNCc1ccc(-c2nc(CN(Cc3ccc(Cl)c(Cl)c3)C(=O)CN(C)C)cs2)cc1 [TCMDC-141703] | 68.39 | –
8 | CC(C)C(=O)NC(c1ccc(Cl)cc1)c1ccc2cccnc2c1O (stereo not drawn) [TCMDC-124343] | 44.71 | –
9 | CC(C)N1CCN(C(CN2CCN(CCCOc3cccc(F)c3)CC2)c2ccc(F)cc2)CC1 (centres unmarked) [TCMDC-135493] | 99.24 | –
10 | Cc1cccc2nc(-c3ccc(-c4ccc(NC(=O)Nc5ccc(Cl)cc5)cc4)s3)[nH]c12 [TCMDC-133176] | -22.37 | –
11 | CCCCCCN1CCCN(Cc2ccc(C(=O)Nc3cccc(CC)c3)cc2)CC1 [TCMDC-136412] | -23.63 | –
12 | COc1cc(NC(=O)/C=C/c2cc(F)cc(F)c2F)cc(OCCN2CCC(O)(c3ccccc3)CC2)c1 [TCMDC-140936] | -10.33 | –
13 | Cc1cccc2[nH]c(-c3ccc(-c4ccc(NC(=O)NCc5cccc(F)c5)cc4)cc3)nc12 [TCMDC-133294] | -5.117 | –
14 | O=C(NC1CC1)c1ccc(N2CCC(c3ccccc3)CC2)nc1 [TCMDC-134590] | 17.19 | –
15 | Cc1noc(C)c1-c1ccc2c(Nc3ccccc3C(C)(C)C)c(C(=O)NCc3ccc(C(F)(F)F)cc3)cnc2c1.Cl [TCMDC-136348] | -20.49 | –
16 | Cc1[nH]c(C)c(-c2ccc(-c3cccc(Cl)c3)nc2)c(=O)c1Br [TCMDC-136160] | 67.06 | –
17 | COCCNC(=O)c1ccc(OC2CCN(CC(C)=Cc3ccccc3)CC2)c(Cl)c1 [TCMDC-124691] | 9.67 | –
18 | CCCN(Cc1ccc(C)cc1)Cc1cc(=O)c2cc(Cl)ccc2[nH]1 [TCMDC-124741] | 52.71 | –
19 | COc1ccc2nccc([C@@H](O)CN3CCC(NC(=O)C(c4ccccc4C)N4CCC(Cc5ccccc5)CC4)CC3)c2c1 (some centres unmarked) [TCMDC-141102] | 2.818 | –
20 | NS(=O)(=O)Cc1cccc(-c2ccnc3ccc(-c4cccc(S(N)(=O)=O)c4)cc23)c1 [TCMDC-134159] | 58.63 | –
21 | O=C(NCCCc1ccccc1)c1csc(C2CCCN(C(=O)c3ccc(O)c(-c4cccc5ccccc45)c3)C2)n1 (centres unmarked) [TCMDC-140154] | -33.08 | –
22 | CCN(CC)C(C)(C)CN(Cc1ccc(-c2ccc(C(F)(F)F)cc2)cc1)C(=O)Cn1c(CCc2cccc(F)c2F)nc(=O)c2ccccc21 [TCMDC-141049] | 64.05 | –
23 | Cc1cnc(N)c(/C=C/c2cncc(C(=O)NCCc3ccc(Cl)cc3Cl)c2)c1 [TCMDC-134509] | -9.663 | –
24 | Cc1cc(N[C@@H](CC(C)C)C(=O)NCCOc2ccccc2)nc(Nc2ccccc2)n1 [TCMDC-134741] | -17.47 | –
25 | O=C(Nc1ccc(C(F)(F)F)cc1)c1cccc(S(=O)(=O)NCC2CCCN(CC3CCCCC3)C2)c1 (stereo not drawn) [TCMDC-133673] | -19.66 | –

Row | Structure (SMILES) | % Inhibition [%] | % Inhibition (% Inhibition) [%]
26 | CN1CCc2cc(NS(=O)(=O)c3ccc(-c4ccc(Cl)s4)cc3)c(N3CCCCC3)cc2CC1 [TCMDC-141588] | 76.97 | –
27 | Cn1cncc1C(=O)Nc1cccc(-c2ccc(-c3nc4ccc(F)cc4[nH]3)cc2)c1 [TCMDC-137059] | -26.92 | –
28 | CC(C)(C)c1ccc(N2C(N)=NC(N)=NC2(C)C)cc1Cl [TCMDC-137710] | 44.95 | –
29 | COc1ccccc1C1CCN(CCN2CCC(NC(=O)c3ccc(-c4ccc(C#N)cc4)cc3)CC2)CC1 [TCMDC-138880] | -25.62 | –
30 | Cc1ccc2nc(-c3ccc(C=CC(=O)NCc4ccc(Cl)c(Cl)c4)cc3)[nH]c2c1 [TCMDC-140402] | -29.51 | –
31 | Cc1cccc(NC(=O)c2ccc(C(=O)NC3CCN(CC4CCCCC4)CC3)cc2)c1 [TCMDC-136748] | -45.39 | –
32 | CN(C)CCCNc1ncnc2c1[nH]c1ccc(Cl)cc12 [TCMDC-124579] | 36.17 | –
33 | Cc1ccc2c(=O)c3cc(C)ccc3[nH]c2c1 [TCMDC-138194] | 58.3 | –
34 | CCC(C)(CC)C(=O)n1ncc2c3c(N)nc(N)nc3ccc21 [TCMDC-137335] | -46.13 | –
35 | COc1ccc(S(=O)(=O)N(c2cc(Br)cc3c2OCC3)S(=O)(=O)c2ccc(OC)c(N3CCN(C)CC3)c2)cc1N1CCN(C)CC1 [TCMDC-139809] | 54.84 | –
36 | CN1CCCN(c2ccnc3cc4c(cc23)N(C(=O)c2ccc(Cl)cc2)CC4)CC1 [TCMDC-140240] | 94.93 | –
37 | CCn1ccc2c(N3CCCC3=O)cc(C(=O)N[C@@H](Cc3ccccc3)[C@H](O)CNCc3cccc(OC)c3)cc21 [TCMDC-134129] | 8.959 | –
38 | CN(C)C(CNc1ncnc2cc(Cl)ccc12)Cc1ccccc1 (stereo not drawn) [TCMDC-124600] | -0.01557 | –
39 | CN(C)c1nc(NCc2ccccc2)nc(N/N=C/c2cc([N+](=O)[O-])ccc2O)n1 [TCMDC-124126] | 65.13 | –
40 | CCOc1ccc(C(=O)Nc2ccc(-c3nc4ccccc4[nH]3)cc2)cc1[N+](=O)[O-] [TCMDC-125221] | -12.2 | –
41 | COc1cccc2cc(C(=O)N[C@@H](CC(C)C)C(=O)N[C@H](C=NN3CCCC3=O)Cc3ccccc3)oc12 [TCMDC-136091] | 20.05 | –
42 | CC1(C)N=C(N)N=C(N)N1OCCCOc1c(Cl)cc(Cl)cc1Cl [TCMDC-131623] | -2.968 | –
43 | COc1ccc(OC)c(-c2ccc(O)c(CNCC(C)c3ccccc3)c2)c1 (centres unmarked) [TCMDC-124647] | 7.623 | –
44 | O=C(CN1CCC(NCc2cnc(-c3ccc(Cl)cc3)[nH]2)CC1)N1CCc2ccccc21 [TCMDC-138589] | 28.41 | –
45 | CCN1CCC(N2CCC(n3c(C)nc4cc(C(F)(F)F)ccc43)CC2)CC1 [TCMDC-124671] | 0.4186 | –
46 | CC(C)Oc1cc2c(cc1NS(=O)(=O)c1ccc(-c3cccs3)cc1)CCN(C)CC2 [TCMDC-141486] | 15.65 | –
47 | COc1ccc(C(C(=O)NC2CCN(C[C@H](O)c3ccnc4ccc(OC)cc34)CC2)N2CCN(c3ccc(Cl)c(Cl)c3)CC2)cc1 (some centres unmarked) [TCMDC-141101] | 14.7 | –
48 | Cc1cc(F)ccc1[C@H]1CNCCN1C(=O)N(C)[C@@H](C)c1cc(C(F)(F)F)cc(C(F)(F)F)c1 [TCMDC-138495] | 76.86 | –
49 | CCn1cc2c3c(cc(C(=O)N[C@@H](Cc4ccccc4)[C@H](O)CNC4CCOCC4)cc31)N(C)S(=O)(=O)CC2 [TCMDC-135785] | -5.565 | –
50 | Cc1nnc2c(NC(=O)NC(C)C)cc3cc(-c4ccc(CN5CCCCC5)cc4)ccc3n12 [TCMDC-136738] | 50.46 | –

Row | Structure (SMILES) | % Inhibition [%] | % Inhibition (% Inhibition) [%]
51 | COc1ccc2ncc(F)c(CCN3CC(O)C(CNCc4ccc5c(n4)NC(=O)CS5)C3)c2c1 (centres unmarked) [TCMDC-136187] | 16.49 | –
52 | COc1ccc(NC(=O)[C@H](CC(C)C)Nc2cc(C)nc(NCCOc3ccccc3)n2)cc1 [TCMDC-134760] | 36.25 | –
53 | COc1ccc(Nc2nc(N/N=C/c3ccc(O)cc3)nc(Nc3ccc([N+](=O)[O-])cc3)n2)cc1 [TCMDC-124127] | -40.32 | –
54 | CS(=O)(=O)CCOCc1ccc(-c2ccc3ncnc(Nc4ccc(OCc5cccc(F)c5)c(Cl)c4)c3c2)o1 [TCMDC-138529] | -28.77 | –
55 | COc1ccc(Cn2c(Nc3cccc(C(F)(F)F)c3)nc3cc(C(=O)NCCN4CCCC4)ccc32)cc1Cl [TCMDC-138532] | -18.24 | –
56 | O=C(NC(=O)c1ccccc1)NC1CCN(c2ccnc3cc(Cl)ccc23)C1 (centres unmarked) [TCMDC-133403] | -14.2 | –
57 | CN1CCN(CCCN(Cc2ccc(-c3cccc(CNC4CCCC4)c3)cc2)C(=O)Nc2ccccc2)CC1 [TCMDC-140605] | 107.6 | –
58 | CC(=O)c1ccc(NC(=O)C2c3ccccc3C(=O)N(CC(C)C)C2c2cccs2)cc1 (centres unmarked) [TCMDC-124757] | 58.39 | –
59 | O=[N+]([O-])c1cc(/C=N/Nc2nc3nonc3nc2Nc2ccc(F)cc2)c(Cl)cc1Cl [TCMDC-124221] | -26.03 | –
60 | N#Cc1ccc(C(=O)Nc2cccc(-c3ccc(CN4CCCC4)cc3)c2)cc1 [TCMDC-132639] | 23.71 | –
61 | CC1=C(C(=O)Nc2cc3cn[nH]c3cc2F)C(c2cccc(O)c2F)CC(=O)N1 (stereo not drawn) [TCMDC-136296] | 76.63 | –
62 | Cc1noc(C)c1-c1ccc2c(Nc3ccc(C(F)(F)F)cc3)c(C(N)=O)cnc2c1.Cl [TCMDC-136019] | 23.08 | –
63 | COc1cc2nc(N3CCN(C(=O)c4c(Cl)nsc4-c4ccccc4Cl)CC3)nc(N)c2cc1OC.O=C(O)C(F)(F)F [TCMDC-138186] | 103.1 | –
64 | O=C(Nc1cccc(-c2csc(-c3nc4ccccc4[nH]3)c2)c1)c1ccoc1 [TCMDC-132404] | 1.607 | –
65 | Cc1cc(CNCCCCCNCc2cccc([N+](=O)[O-])c2)ccc1O [TCMDC-140410] | 42.39 | –
66 | CCCN(CCC)CCCN(CCCN(CCC)CCC)c1cc(C)nc(Nc2ccc3cc(Br)ccc3c2)n1 [TCMDC-138006] | 102.3 | –
67 | O=C(Nc1ccc(Cn2ncc(N3CCCNCC3)c(Cl)c2=O)cc1)Nc1ccc(-c2ccccc2)cc1 [TCMDC-141927] | – | -25.81
68 | CCCc1c(Cl)cc(CNCCCNc2nc3ccncc3[nH]2)cc1Cl [TCMDC-140509] | 47.86 | –
69 | CCCCCC(C)c1cc(O)c2c(c1)OC(C)(C)C=C2C1=CCN(Cc2ccccc2)CC1 (centres unmarked) [TCMDC-131350] | -56.28 | –
70 | FC(F)(F)Oc1cccc(CNc2noc(-c3sccc3Br)n2)c1 [TCMDC-134186] | 1.419 | –
71 | Cc1[nH]c(C)c(-c2ccc(OCCOc3ccc(C(F)(F)F)cn3)cc2)c(=O)c1Br [TCMDC-135554] | 40.45 | –
72 | O=C(NCCC1CCN(CCc2c[nH]c3ccccc23)CC1)Nc1ccc(Cl)c(Cl)c1 [TCMDC-139151] | 31.54 | –
73 | Nc1ncc(-c2ccccc2)cc1-c1nc2cc(Cl)c(F)cc2[nH]1 [TCMDC-138783] | -16.12 | –
74 | CCOc1ccc2c(c1)OC(c1ccccc1)(C(F)(F)F)NC2=O (centres unmarked) [TCMDC-123632] | 18.25 | –
